These results are taken from PubChem BioAssay (Tox21).

Assay [1] in a line: qHTS assay to test for compound auto fluorescence at 535 nm (green) in HEK293 cells (AID 720680).
Assay [2] can be described thus: qHTS assay to test for compound auto fluorescence at 460 nm (blue) in HEK293 cell free culture (AID 720681). The essentials:
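Blue fluorescence (Ex 405/Em 460 nm, triamterene-equivalent) was read immediately after pin transfer of compound or DMSO into medium (DMEM, 10% FBS) without cells.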

A short description of assay [3]: qHTS assay to test for compound auto fluorescence at 535 nm (green) in HEK293 cell free culture (AID 720682). In outline: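 Measurement is a direct plate read of green fluorescence (485 nm in, 535 nm out) after compound addition to serum-supplemented DMEM lacking cells, with fluorescein used to express intensities.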
A short description of assay [4]: qHTS assay to test for compound auto fluorescence at 590 nm (red) in HEK293 cell free culture (AID 720683). In outline: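 Red-channel autofluorescence of compounds in culture medium (DMEM, 10% FBS), no cells, measured at 540/590 nm. Rose Bengal sodium is the reference fluorophore for equivalence.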
Assay [5] is described as follows: qHTS assay to test for compound auto fluorescence at 590 nm (red) in HepG2 cell free culture (AID 720684). In outline:
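Cell-free; medium MEM + 10% FBS; compound or DMSO added by pintool; read Ex 540/Em 590 nm; Rose Bengal sodium as red reference fluorophore.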

Assay [6] can be described thus: qHTS assay to test for compound auto fluorescence at 460 nm (blue) in HepG2 cell free culture (AID 720685). The essentials:
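Cell-free plates of MEM plus 10% FBS received 23 nL compound or DMSO vehicle; blue-channel (405/460 nm) intensity scored against triamterene as reference fluorophore.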

Assay [7] in a line: qHTS assay to test for compound auto fluorescence at 535 nm (green) in HepG2 cell free culture (AID 720686).
Assay [8] is described as follows: qHTS assay to test for compound auto fluorescence at 460 nm (blue) in HepG2 cells (AID 720687). In outline:
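Blue-channel autofluorescence (Ex/Em 405/460 nm, triamterene-equivalent) was measured after 1 hr compound exposure at 37 C, 5% CO2. Cells were HepG2, plated overnight at 37 C in MEM plus 10% FBS.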

Assay [9] is described as follows: qHTS assay to identify small molecule antagonists of the glucocorticoid receptor (GR) signaling pathway - cell viability counter screen (AID 720693). Note: nearly all actives have a fitted effect of over 55% in size. Note: potency is the fitted concentration of half-maximal effect.
A short description of assay [10]: qHTS assay for identifying genotoxic compounds that show differential cytotoxicity against isogenic chicken DT40 cell lines with known DNA damage response pathways - Rev3 mutant cell line (AID 743014). Note: potency is the fitted concentration of half-maximal effect; nearly all actives have a fitted effect of over 55% in size.
Assay [11] is described as follows: qHTS assay for identifying genotoxic compounds that show differential cytotoxicity against isogenic chicken DT40 cell lines with known DNA damage response pathways - Rad54/Ku70 mutant cell line (AID 743015). Note: potency is the fitted concentration of half-maximal effect; nearly all actives have a fitted effect of over 60% in size.
A short description of assay [12]: qHTS assay to identify small molecule antagonists of the androgen receptor (AR) signaling pathway - cell viability counter screen (AID 743033; note: nearly all actives have a fitted effect of over 45% in size; note: potency is the fitted concentration of half-maximal effect).
The nature of assay [13]: qHTS assay to identify small molecule antagonists of the androgen receptor (AR) signaling pathway using the MDA cell line - cell viability counter screen (AID 743041; note: nearly all actives have a fitted effect of over 45% in size; note: potency is the fitted concentration of half-maximal effect). The essentials:
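Viability read by CellTiter-Fluor fluorescence in the same wells as the antagonist screen, added after 15.5 h of a 16 h, 37C exposure. Human breast carcinoma MDA-kb2 AR-luc cells, compounds co-dosed with agonist R1881.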

The nature of assay [14]: qHTS assay for identifying genotoxic compounds that show differential cytotoxicity against isogenic chicken DT40 cell lines with known DNA damage response pathways - wild type cell line (AID 743012). Note: potency is the fitted concentration of half-maximal effect; nearly all actives have a fitted effect of over 60% in size. The essentials:
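CellTiter-Glo luminescence readout of viability in wild type DT40 cells after 40 h compound exposure at 37 C/5% CO2; 300 cells/well; reagent incubated 30 min at room temperature before reading.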

Assay [15] deals with Androgen receptor (Homo sapiens) (UniProt P10275). Nature of the assay: qHTS assay to identify small molecule antagonists of the androgen receptor (AR) signaling pathway using the MDA cell line (AID 743042; note: potency is the fitted concentration of half-maximal effect; nearly all actives have a fitted effect of over 55% in size). The essentials: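 Antagonist mode: compounds plus R1881 agonist added to MDA-kb2 AR-luc cells, incubated 16 h at 37C. Luciferase reporter luminescence quantified, with multiplexed CellTiter-Fluor readout for cell viability.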

In assay [16] the target is Glucocorticoid receptor (Homo sapiens) (UniProt P04150). Nature of the assay: qHTS assay to identify small molecule agonists of the glucocorticoid receptor (GR) signaling pathway (AID 720691; active = well fitted activation curve with a large enough effect in the signal ratio in the repeat runs, not every such curve was filed as active; the % refers to the signal ratio). The settings on record: GR-bla HeLa, beta-lactamase reporter ratio, 18 h; activation: at 62.4 µM (top of the series). In outline:
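HeLa GR-bla reporter line; cells pre-incubated 4 h, compound in DMSO 18 h at 37 C; LiveBLAzer B/G FRET substrate 2 h RT; fluorescence intensity read-out.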

“And” between values parts separate entries of the source, which are not always exact repeats. Equal values may be shown once. A number with no mark means an inactive call. Inconclusive results are not listed. The source made the active and inactive calls. Unless noted, calls come from the whole dose curve; as a rule, active = well fitted curve in the direction sought with a large enough effect in the repeat runs; inconclusive = weak or mixed curves; inactive = no such curve, though single readings can be large; an effect the other way counts as inactive or inconclusive.

Sequence of Glucocorticoid receptor (Homo sapiens) (P04150 whole entry, looked up): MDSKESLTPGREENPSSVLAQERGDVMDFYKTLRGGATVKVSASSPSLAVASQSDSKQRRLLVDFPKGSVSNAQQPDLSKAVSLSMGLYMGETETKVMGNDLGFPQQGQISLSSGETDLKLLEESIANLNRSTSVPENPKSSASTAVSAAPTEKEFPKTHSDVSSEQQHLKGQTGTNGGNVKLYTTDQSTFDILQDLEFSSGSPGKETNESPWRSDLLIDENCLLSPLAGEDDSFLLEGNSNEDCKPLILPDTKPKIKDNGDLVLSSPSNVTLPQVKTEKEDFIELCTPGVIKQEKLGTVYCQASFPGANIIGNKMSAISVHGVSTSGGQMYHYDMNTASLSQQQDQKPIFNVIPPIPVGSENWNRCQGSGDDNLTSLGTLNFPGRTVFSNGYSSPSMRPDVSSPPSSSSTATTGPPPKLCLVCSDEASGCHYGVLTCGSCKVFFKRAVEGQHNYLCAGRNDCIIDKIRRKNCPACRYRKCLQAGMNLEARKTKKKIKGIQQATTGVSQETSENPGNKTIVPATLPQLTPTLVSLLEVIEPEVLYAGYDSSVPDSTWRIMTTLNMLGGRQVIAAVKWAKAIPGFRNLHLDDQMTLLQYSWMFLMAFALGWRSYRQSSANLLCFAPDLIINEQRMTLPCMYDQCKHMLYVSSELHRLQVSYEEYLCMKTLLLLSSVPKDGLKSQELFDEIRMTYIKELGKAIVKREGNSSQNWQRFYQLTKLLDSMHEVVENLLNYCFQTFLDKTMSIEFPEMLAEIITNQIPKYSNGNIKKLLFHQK
Sequence of Androgen receptor (Homo sapiens) (P10275 whole entry, looked up): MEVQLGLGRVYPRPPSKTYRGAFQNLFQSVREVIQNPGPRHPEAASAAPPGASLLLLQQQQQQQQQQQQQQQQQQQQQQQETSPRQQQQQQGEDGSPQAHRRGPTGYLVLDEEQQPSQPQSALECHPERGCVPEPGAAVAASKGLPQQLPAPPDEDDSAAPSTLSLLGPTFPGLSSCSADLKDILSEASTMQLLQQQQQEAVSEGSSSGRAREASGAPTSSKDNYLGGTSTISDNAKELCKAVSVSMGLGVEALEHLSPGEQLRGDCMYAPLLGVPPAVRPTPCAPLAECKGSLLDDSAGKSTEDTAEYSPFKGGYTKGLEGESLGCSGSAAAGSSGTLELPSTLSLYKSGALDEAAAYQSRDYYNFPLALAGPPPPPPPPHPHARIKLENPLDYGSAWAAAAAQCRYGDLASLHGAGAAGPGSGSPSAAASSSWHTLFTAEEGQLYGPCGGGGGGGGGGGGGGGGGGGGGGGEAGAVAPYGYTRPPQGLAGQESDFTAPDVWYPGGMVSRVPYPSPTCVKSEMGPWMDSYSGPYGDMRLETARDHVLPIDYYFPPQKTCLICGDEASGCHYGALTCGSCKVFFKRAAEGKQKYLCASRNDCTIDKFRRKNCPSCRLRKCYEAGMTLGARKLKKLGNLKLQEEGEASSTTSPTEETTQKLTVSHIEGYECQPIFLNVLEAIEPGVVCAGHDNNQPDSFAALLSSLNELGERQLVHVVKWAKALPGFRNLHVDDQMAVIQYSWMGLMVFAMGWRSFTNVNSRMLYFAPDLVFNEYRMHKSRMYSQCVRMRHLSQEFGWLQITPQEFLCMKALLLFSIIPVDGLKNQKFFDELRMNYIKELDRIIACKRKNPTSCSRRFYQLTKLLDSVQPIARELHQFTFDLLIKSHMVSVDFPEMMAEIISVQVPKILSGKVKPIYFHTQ

Regarding `CCCCC(CC)COC(=O)c1ccc(O)cc1` (configuration not stated), the Potency entry in assay [1], in assay [2], in assay [3], in [4], in assay [5] and in [6] was “inactive” throughout. The Potency result in [7], in [8], in [12] and in assay [13] was “inactive” in each case. Moreover, the Potency in [9] was 43.5 µM (active); in [10], 43.1 µM (active) and 48.6 µM (active); in assay [11], 48.6 µM (active).

With `CCCCCCCCCCCCOC(=O)c1cc(O)c(O)c(O)c1`, the Potency entry in [1], in assay [2], in assay [3], in [4], in [5] and in assay [6] was “inactive” throughout. Also, the Potency entry in assay [7] and in assay [8] was “inactive” throughout. Also, the Potency in [9] was 27.4 µM (active) and 34.7 µM (active); in assay [14] it was 609 nM (active) and 386 nM (active); in assay [10] it was 384 nM (active) and 273 nM (active); in [11], 342 nM (active) and 217 nM (active); in assay [12], 54.9 µM (active); in assay [13], 54.5 µM (active).

Regarding `CCCCCCCCCCCC(=O)N(CC)CC`, the Potency entry in assay [1], in assay [2], in [3], in [4], in assay [5] and in [6] was “inactive” each time. Also, the Potency entry in [7], in assay [8], in [9], in assay [12] and in assay [13] was “inactive” throughout. Also, the Potency in [10] is 30.6 µM (active).

As to `COc1cccc(CCc2ccccc2OCC(CN(C)C)OC(=O)CCC(=O)O)c1` (configuration not stated), the Potency entry in [1], in assay [2], in assay [3], in assay [4], in assay [5] and in assay [6] was “inactive” in each case. Also, the Potency result in assay [7], in assay [8], in [9], in [12] and in assay [13] was “inactive” in each case. In addition, the Potency in assay [14] was 8.41 µM (active); in [10] it was 10.6 µM (active); in [11], 11.9 µM (active).

With `COc1cc(C=C2CCC/C(=C\c3ccc(O)c(OC)c3)C2=O)ccc1O`, the Potency entry in assay [1], in [2], in assay [3], in [4], in assay [5] and in assay [6] was “inactive” each time. Further, the Potency result in [7] and in [8] was “inactive” throughout. Also, the Potency is 23.9 µM (active) in [9], 11.9 µM (active) in assay [10], 9.44 µM (active) in assay [11] and 21.1 µM (active) in assay [15].

For the compound `Clc1ccccc1CN1CCc2sccc2C1`, the Potency entry in [1], in assay [2], in [3], in [4], in assay [5] and in assay [6] was “inactive” each time. The Potency result in assay [7], in [8], in assay [9], in assay [12] and in assay [13] was “inactive” each time. For the same compound, the results for the Potency in [14], in assay [10] and in [11] were 23.7 µM (active), 21.1 µM (active) and 26.6 µM (active), respectively.

Take `CCN(CC)c1ccc(N)cc1`: the Potency entry in assay [1], in assay [2], in assay [3], in assay [4], in [5] and in assay [6] was “inactive” in each case. Besides, the Potency entry in assay [7], in assay [8] and in assay [16] was “inactive” each time. Besides, the Potency in assay [10] is 4.45 µM (active); in [11] it was 4.45 µM (active); in assay [12], 15.9 µM (active); in assay [13], 22.3 µM (active).
